# Source: PubChem BioAssay (NCATS)
# A number with no mark means an inactive call. Records with an inconclusive call do not appear. Entries that show only a call come without a potency. Calls of active or inactive are those of the source. Unless noted, calls come from the whole dose curve; as a rule, active = well fitted curve in the direction sought with a large enough effect; inconclusive = small, poorly fitted or top-dose-only effect, or another doubt; inactive = no such curve, though single readings can be large; an effect the other way counts as inactive or inconclusive.
# Tests used:
# [1] = AP1 Signaling Pathway (AID 357; active = well fitted curve in either direction with a large enough effect, not every such curve was filed as active); conditions: ME-180 AP-1-bla reporter, EGF-induced, beta-lactamase ratio, 5 h; at 7.69 µM (top of the series) unless noted
# How it was run: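 Titration-series screen for positive or negative modulators of EC50 EGF-induced signaling in ME-180 cells carrying an AP-1-driven beta-lactamase reporter. After 5 hours at 37 degrees Celsius, CCF4 460nm/530nm emission ratio gave %Activity; AC50 values derived.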
# [2] = target: Cytochrome P450 1A2 (Homo sapiens) (UniProt P05177); assay: p450-cyp1a2 (AID 410; calls by dose curve; note: potency is the fitted concentration of half-maximal effect)
# Cytochrome P450 1A2 (Homo sapiens), sequence (P05177 whole entry, looked up): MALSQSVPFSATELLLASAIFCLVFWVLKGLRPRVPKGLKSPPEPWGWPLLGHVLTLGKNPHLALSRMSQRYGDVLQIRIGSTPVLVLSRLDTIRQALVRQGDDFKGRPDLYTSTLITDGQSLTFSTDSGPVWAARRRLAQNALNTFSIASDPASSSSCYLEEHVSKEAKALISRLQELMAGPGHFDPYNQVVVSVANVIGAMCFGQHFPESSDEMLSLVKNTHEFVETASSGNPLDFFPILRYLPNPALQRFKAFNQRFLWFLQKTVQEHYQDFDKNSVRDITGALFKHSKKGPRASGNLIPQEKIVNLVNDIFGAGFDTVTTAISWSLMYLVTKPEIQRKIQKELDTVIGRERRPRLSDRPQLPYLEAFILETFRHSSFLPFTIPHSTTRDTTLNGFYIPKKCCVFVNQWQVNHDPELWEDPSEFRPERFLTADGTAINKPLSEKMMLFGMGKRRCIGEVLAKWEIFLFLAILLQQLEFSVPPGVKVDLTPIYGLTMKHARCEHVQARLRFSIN
# How it was run: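 20nM CYP1A2 with 100uM Luciferin-ME (at Km) in 100mM KPO4; compound preincubated 10 min, NADPH regeneration added, 60 min at room temperature. Luciferin quantified by luminescence after detection reagent; normalized to 57 uM furafylline.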
# [3] = Stat Signaling Pathway (AID 446; active = well fitted curve in either direction with a large enough effect, not every such curve was filed as active;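 note: ME-180 cervical cancer cells given 40 pM IL-6 alongside compound; SIE-controlled beta-lactamase reporter measured as 460/530 nm FRET emission ratio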)
# How it was run: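 ME-180 SIE-bla cells; overnight plating; cpd + IL-6 40 pM, 5 h, 37 C; LiveBLAzer 2.5 h RT; 460/530 nm emission ratio. Normalized to 300 pM IL-6 and 125 nM JAK inhibitor controls.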
# [4] = target: Glucocorticoid receptor (Homo sapiens) (UniProt P04150); assay: GR-EFC Redistribution (AID 451; calls by dose curve; note: potency is the fitted concentration of half-maximal effect); conditions: CHO-K1 GR-EFC translocation, beta-gal luminescence, 2 h
# Glucocorticoid receptor (Homo sapiens), sequence (P04150 whole entry, looked up, the tested form may be a part): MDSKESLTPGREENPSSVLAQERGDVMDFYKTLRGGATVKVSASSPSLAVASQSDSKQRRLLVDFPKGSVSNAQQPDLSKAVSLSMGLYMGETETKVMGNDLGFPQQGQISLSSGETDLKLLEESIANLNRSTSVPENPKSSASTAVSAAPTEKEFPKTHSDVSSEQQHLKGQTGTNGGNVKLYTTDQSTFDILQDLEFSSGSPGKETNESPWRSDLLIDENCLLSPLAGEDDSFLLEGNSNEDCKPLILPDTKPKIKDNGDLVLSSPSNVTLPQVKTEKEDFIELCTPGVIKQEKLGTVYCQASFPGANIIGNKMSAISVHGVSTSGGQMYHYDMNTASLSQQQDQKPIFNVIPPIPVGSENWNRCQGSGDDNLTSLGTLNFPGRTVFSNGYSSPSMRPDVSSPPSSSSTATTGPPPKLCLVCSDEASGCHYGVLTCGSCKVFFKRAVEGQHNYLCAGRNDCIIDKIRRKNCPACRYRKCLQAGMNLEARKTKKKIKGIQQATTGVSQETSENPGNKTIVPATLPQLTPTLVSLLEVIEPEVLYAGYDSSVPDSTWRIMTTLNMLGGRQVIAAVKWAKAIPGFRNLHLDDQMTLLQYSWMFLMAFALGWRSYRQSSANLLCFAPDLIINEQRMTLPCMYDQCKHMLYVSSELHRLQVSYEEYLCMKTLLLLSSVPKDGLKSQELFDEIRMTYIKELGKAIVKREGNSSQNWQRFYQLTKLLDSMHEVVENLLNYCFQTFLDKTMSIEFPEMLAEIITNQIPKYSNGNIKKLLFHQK
# How it was run: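 CHO-K1 cells expressing nuclear EA and GR-ED fragments of b-gal; compounds titrated up to 46 uM final, 2 h at 37 C. GR nuclear translocation read as complemented b-gal luminescence after 1 h RT detection.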
# [5] = target: Mitogen-activated protein kinase 10 (Mus musculus) (UniProt Q61831); assay: JNK3 AlphaScreen Assay (AID 530; active = well fitted curve in either direction with a large enough effect, not every such curve was filed as active;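 note: kinase came from lysate of stimulated human HepG2 cells; signal reports phosphorylation of biotinylated GST-cJun 1-79 at Ser73 with 10 µM ATP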)
# How it was run: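 Pre-activated (IL-1β/TNFα) JNK3 in HepG2 lysates phosphorylates biotin-GST-cJun(1-79), 10 uM ATP; anti-phospho-cJun(Ser73) AlphaScreen read at room temperature, pH 7.6 Tris buffer. Compounds pre-incubated 15 min as titrations.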
# [6] = target: 3',5'-cyclic-AMP phosphodiesterase 4B (Homo sapiens) (UniProt Q07343); assay: qHTS Assay for Inhibitors of PDE-IV (AID 607; active = well fitted activation curve with a large enough effect in the main read-out, with a control signal flat, not every such curve was filed as active)
# How it was run: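 ACTOne HEK293 cells carry a modified cAMP-gated CNG channel and express endogenous PDE4; plated 1000 cells/well, compounds up to 22.9 uM final. Membrane-potential dye fluorescence (ex 535/em 590) was read; parental cells received 10 uM forskolin + 100 uM RO 20-1724.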
# [7] = target: Guanine nucleotide-binding protein G(i) subunit alpha-1 (Homo sapiens) (UniProt P63096); assay: qHTS Assay for Inhibitors of RGS12 GoLoco Motif Activity (Green Fluorophore) (AID 879);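 note: negative values mean loss of peptide binding seen as reduced polarization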
# Guanine nucleotide-binding protein G(i) subunit alpha-1 (Homo sapiens), sequence (P63096 whole entry, looked up): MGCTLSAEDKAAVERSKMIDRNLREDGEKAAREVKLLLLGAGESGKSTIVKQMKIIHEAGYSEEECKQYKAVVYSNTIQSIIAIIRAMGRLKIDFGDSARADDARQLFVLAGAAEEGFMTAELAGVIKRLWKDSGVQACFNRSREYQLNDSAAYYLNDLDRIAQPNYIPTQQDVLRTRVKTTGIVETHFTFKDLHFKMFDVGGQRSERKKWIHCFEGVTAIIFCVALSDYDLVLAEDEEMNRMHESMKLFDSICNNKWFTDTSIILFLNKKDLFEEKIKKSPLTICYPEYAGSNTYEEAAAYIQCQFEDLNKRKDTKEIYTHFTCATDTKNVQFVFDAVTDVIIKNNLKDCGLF
# How it was run: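 Fluorescence polarization assay: 50 nM Gαi1 with 10 nM FITC-labeled RGS12 GoLoco peptide in 10 mM Tris pH 7.5, 150 mM NaCl, 0.1 mM GDP, 0.05% NP40, 10 min at room temperature with compound.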
# [8] = target: Cytochrome P450 3A4 (Homo sapiens) (UniProt P08684); assay: qHTS Assay for Activators of Cytochrome P450 3A4 (AID 885); note: nearly all actives have a fitted effect of over 65% in size
# Cytochrome P450 3A4 (Homo sapiens), sequence (P08684 whole entry, looked up): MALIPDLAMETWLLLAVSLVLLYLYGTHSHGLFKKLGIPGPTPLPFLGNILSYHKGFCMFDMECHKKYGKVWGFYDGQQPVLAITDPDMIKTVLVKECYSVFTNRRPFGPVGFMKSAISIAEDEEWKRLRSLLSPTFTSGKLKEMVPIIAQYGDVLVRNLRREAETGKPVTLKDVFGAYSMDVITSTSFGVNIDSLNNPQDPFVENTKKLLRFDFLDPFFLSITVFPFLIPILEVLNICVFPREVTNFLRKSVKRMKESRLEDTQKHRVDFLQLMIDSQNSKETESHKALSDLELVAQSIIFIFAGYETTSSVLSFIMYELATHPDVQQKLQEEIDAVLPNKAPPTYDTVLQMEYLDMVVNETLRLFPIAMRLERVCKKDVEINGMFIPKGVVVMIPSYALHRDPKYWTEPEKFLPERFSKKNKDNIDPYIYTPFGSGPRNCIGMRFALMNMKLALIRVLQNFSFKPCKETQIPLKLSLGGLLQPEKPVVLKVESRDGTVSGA
# How it was run: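 20nM CYP3A4 + 25uM Luciferin-PPXE (=KM), 200mM KPO4; cpd 10 min RT; NADPH regen, 60 min RT; stop w/ detection buffer, 20 min; luminescence. Normalized to 57 uM ketoconazole.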
# [9] = target: Cytochrome P450 2D6 (Homo sapiens) (UniProt P10635); assay: qHTS Assay for Inhibitors and Substrates of Cytochrome P450 2D6 (AID 891); note: potency is the fitted concentration of half-maximal effect; nearly all actives have a fitted effect of over 60% in size
# Cytochrome P450 2D6 (Homo sapiens), sequence (P10635 whole entry, looked up): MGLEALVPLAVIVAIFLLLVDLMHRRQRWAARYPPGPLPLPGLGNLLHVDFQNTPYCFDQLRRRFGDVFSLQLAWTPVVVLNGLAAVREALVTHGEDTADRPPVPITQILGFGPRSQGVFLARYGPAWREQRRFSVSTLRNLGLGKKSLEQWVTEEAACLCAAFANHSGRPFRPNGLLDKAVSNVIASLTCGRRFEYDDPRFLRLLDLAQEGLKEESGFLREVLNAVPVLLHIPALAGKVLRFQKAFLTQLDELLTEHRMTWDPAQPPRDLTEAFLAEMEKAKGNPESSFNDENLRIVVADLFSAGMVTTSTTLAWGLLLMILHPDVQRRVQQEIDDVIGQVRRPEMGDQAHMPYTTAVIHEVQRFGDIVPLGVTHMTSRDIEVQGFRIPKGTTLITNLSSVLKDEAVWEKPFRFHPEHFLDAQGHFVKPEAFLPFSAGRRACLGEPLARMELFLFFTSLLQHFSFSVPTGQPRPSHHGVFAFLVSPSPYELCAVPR
# How it was run: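 Human CYP2D6 (5 nM) with 30 uM Luciferin-ME EGE (at Km) in 100 mM KPO4, compound preincubated 10 min, then NADPH regeneration system for 60 min at room temperature. Luciferin read by luminescence; normalized to 1.43 uM quinidine.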
# [10] = qHTS Assay for Identification of Small Molecule Agonists for Hypoxia Response Element Signaling Pathway (AID 914; active = well fitted activation curve with a large enough effect in the signal ratio, with a control signal flat, not every such curve was filed as active; the % refers to the signal ratio); conditions: ME-180 (cervical carcinoma) HRE-bla reporter, beta-lactamase ratio, CoCl2, 17 h; activation: active compounds read high
# How it was run: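 In Opti-MEM containing 0.5% dialyzed FBS and 10 mM HEPES, ME-180 HRE-bla cells received a compound titration and EC50 CoCl2. They were incubated 17 hours, then CCF4-loaded 2.5 hours at room temperature before ratio reading.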
# [11] = qHTS Assay for Identification of Small Molecule Agonists for Thrombopoietin (TPO) Signaling Pathway (AID 917)
# How it was run: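 Reporter: GpIIb promoter–luciferase in murine Ba/F3 expressing human TPO receptor. Pre-starved of IL-3 overnight; compounds with 26 pM TPO, 24 hrs, 37 C/5% CO2; luminescence read.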
# [12] = target: Muscarinic acetylcholine receptor M1 (Rattus norvegicus) (UniProt P08482); assay: qHTS Assay for Antagonists of Acetylcholine Muscarinic M1 Receptor: Kinetic Measurement of Intracellular Calcium Response (AID 943); note: potency is the fitted concentration of half-maximal effect; nearly all actives have a fitted effect of over 75% in size
# Muscarinic acetylcholine receptor M1 (Rattus norvegicus), sequence (P08482 whole entry, looked up): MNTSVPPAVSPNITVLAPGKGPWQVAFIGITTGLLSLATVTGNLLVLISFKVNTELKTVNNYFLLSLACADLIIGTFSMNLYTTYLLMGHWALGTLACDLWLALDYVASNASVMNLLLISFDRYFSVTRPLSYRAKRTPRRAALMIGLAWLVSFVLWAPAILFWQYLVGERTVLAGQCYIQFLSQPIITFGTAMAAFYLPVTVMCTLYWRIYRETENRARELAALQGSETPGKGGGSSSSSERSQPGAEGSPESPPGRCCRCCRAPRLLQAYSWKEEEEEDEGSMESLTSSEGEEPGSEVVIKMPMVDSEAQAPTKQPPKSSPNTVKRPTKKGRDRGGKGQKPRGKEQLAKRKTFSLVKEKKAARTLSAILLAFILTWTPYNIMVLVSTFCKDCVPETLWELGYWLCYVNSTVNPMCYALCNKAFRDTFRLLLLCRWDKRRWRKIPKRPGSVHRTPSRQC
# How it was run: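 CHO cells expressing rat M1 receptor, Fluo-4 loaded, preincubated 10 min with compound, then stimulated with EC80 carbachol (100 nM final). Kinetic calcium fluorescence over 4 min; response taken as peak over basal signal.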
# [13] = target: Pyruvate kinase (Leishmania mexicana) (UniProt Q27686); assay: qHTS Validation Assay for Inhibitors of Leishmania Mexicana Pyruvate Kinase (AID 945)
# Pyruvate kinase (Leishmania mexicana), sequence (Q27686 2-499 E452W): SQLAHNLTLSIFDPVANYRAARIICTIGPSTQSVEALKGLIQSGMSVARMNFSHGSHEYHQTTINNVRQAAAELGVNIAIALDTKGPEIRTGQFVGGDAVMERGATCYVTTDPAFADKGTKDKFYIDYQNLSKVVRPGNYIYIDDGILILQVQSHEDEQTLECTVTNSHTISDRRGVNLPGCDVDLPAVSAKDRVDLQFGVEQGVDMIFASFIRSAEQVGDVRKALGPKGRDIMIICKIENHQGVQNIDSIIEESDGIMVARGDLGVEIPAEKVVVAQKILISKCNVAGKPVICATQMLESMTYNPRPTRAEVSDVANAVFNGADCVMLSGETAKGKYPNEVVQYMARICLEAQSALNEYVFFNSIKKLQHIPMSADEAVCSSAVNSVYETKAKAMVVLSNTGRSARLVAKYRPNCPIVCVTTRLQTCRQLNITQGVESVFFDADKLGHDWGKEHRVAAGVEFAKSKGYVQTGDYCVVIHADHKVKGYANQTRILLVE
# How it was run: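 An endpoint luciferase assay: 0.2 nM LmPYK E451W turns over 0.5 mM PEP with 0.1 mM ADP for 1 h at room temperature, pH 7.2, before PKLight addition. Values are normalized to DMSO-only wells.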
# [14] = target: Pyruvate kinase PKM (Homo sapiens) (UniProt P14618); assay: qHTS Assay for Activators of Human Muscle Pyruvate Kinase (AID 954; active = well fitted curve in the direction sought with a large enough effect, not every such curve was filed as active)
# Pyruvate kinase PKM (Homo sapiens), sequence (P14618 whole entry, looked up): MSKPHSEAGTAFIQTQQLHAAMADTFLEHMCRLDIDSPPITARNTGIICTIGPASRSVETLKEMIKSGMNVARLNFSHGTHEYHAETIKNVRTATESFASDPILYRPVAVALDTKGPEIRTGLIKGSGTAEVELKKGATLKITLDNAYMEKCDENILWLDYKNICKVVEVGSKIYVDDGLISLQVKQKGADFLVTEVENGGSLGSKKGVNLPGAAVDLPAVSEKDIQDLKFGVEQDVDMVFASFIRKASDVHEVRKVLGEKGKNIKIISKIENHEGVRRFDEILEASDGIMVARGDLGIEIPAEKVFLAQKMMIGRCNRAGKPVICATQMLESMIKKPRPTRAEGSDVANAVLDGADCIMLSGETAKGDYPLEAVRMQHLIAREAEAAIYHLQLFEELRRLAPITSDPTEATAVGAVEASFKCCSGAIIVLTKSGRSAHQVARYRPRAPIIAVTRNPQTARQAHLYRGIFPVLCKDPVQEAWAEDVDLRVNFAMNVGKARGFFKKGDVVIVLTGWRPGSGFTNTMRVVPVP
# How it was run: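 Luminescence from a luciferase ATP-detection/stop reagent reported PKM2 activity. Reactions contained 0.1 nM purified human enzyme, 0.5 mM PEP, 0.1 mM ADP and 7 mM MgCl2 at pH 7.2, run 1 h at RT.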
# [15] = target: Alpha-galactosidase A (Homo sapiens) (UniProt P06280); assay: Counterscreen for Glucocerebrosidase Inhibitors: qHTS Assay for Human alpha-Galactosidase at pH 4.5 (AID 992)
# Alpha-galactosidase A (Homo sapiens), sequence (P06280 whole entry, looked up): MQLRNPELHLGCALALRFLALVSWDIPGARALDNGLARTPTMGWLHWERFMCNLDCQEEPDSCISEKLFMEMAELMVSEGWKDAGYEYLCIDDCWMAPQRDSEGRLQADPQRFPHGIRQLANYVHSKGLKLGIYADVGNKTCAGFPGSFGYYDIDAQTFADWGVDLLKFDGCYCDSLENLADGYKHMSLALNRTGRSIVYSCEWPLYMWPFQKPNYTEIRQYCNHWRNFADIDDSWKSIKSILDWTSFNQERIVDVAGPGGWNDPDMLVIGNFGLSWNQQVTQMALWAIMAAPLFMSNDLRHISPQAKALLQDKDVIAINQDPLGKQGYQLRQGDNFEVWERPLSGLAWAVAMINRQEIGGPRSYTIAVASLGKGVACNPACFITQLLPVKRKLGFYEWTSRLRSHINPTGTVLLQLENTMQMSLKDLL
# How it was run: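 Enzyme at 2 nM final was combined with compound (0.7 nM to 77 uM) and 80 uM 4-methylumbelliferyl alpha-D-galactopyranoside in 50 mM citric acid, 0.005% Tween-20, pH 4.5. After 20 min at room temperature, fluorescence was read (Ex 365/Em 440 nm); AC50 came from Hill fits.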
# [16] = target: alpha-glucosidase (Oryza sativa, rice) (UniProt Q653V4); assay: Counterscreen for Glucocerebrosidase Inhibitors: qHTS Assay for Rice alpha-Glucosidase at pH 5.0 (AID 997)
# How it was run: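 Rice alpha-glucosidase (4 nM final) with 400 uM 4-methylumbelliferyl-alpha-D-glucopyranoside in citrate buffer pH 5.0, 20 min at room temperature, stopped at pH 10; fluorescence 365/440 nm, compounds 0.7 nM–77 uM, AC50 from Hill fits.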
# [17] = target: DNA repair nuclease/redox regulator APEX1 (Homo sapiens) (UniProt P27695); assay: qHTS Validation Assay for Inhibitors of the Human Apurinic/apyrimidinic Endonuclease 1 (APE1) (AID 1705;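 note: TAMRA fluorescence gain over two minutes as APE1 cuts a quenched THF abasic duplex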)
# DNA repair nuclease/redox regulator APEX1 (Homo sapiens), sequence (P27695 whole entry, looked up): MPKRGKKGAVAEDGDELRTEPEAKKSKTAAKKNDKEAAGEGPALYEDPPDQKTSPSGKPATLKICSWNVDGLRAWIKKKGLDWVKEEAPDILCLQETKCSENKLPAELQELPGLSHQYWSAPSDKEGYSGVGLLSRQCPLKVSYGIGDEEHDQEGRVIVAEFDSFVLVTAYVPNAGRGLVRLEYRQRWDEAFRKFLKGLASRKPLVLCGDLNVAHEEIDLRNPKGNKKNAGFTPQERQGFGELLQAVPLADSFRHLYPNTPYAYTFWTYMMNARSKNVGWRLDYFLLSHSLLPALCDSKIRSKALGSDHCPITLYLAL
# How it was run: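 Activity read as rising fluorescence (598 nm emission, 525 nm excitation) from incision of a TAMRA/BHQ-2 duplex carrying a THF abasic site (50 nM). Compound and enzyme sat 15 min at RT before substrate start; signal change between first and third 60-s reads.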
structure (smiles),measurement,setting,value
CCCCN1CCC(COC(=O)c2cc(Cl)c(N)c3c2OCCO3)CC1,"activity change, negative = inhibition",[1],-2.87% [at 38 µM]
same,Potency,[2],12.6 µM (active)
same,outcome,[3],inactive
same,Potency,[4],> 46 µM
same,Potency,[5],inactive
same,Potency,[6],inactive
same,Potency,[7],inactive
same,outcome,[8],inactive
same,Potency,[9],1.26 µM (active)
same,activation,[10],7.22%
same,outcome,[11],inactive
same,Potency,[12],5.62 µM (active)
same,outcome,[13],inactive
same,outcome,[14],inactive
same,outcome,[15],inactive
same,outcome,[16],inactive
same,Potency,[17],inactive
